Screening data from PubChem.
Only a selection was taken, and hits are over-represented in it overall.
KDM5B inh – inhibitors of human KDM5B histone demethylase; Q9UGL1; KDM5B demethylase, FDH-coupled NADH fluorescence (FDH is formaldehyde dehydrogenase); Potency, µM (top dose mostly 57.7 µM), usual class: inhibitors; actives 2.6% (n = 220,000); active = well fitted inhibition curve with a large enough effect; note: 0% is about no effect; nearly all actives have a fitted effect of over 70% in size
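Compound dilutions met 200 nM (final) KDM5BΔAP for 10 min at room temperature before substrate addition. The substrate mix held 12.5 µM H3K4me3 with cofactors 25 µM α-ketoglutarate and 50 µM Fe²⁺. NADH signal gain over 30 min defined activity.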
* marks the source's active call; other numbers are inactive results. Potency is the fitted concentration of half-maximal effect.

For Cc1c(-c2ccccc2F)[nH]c2ccc(CNC(=O)CCN3CCCC3=O)cc12 the results were KDM5B inh 28µM*.
`CC1=C[C@@H](CC#N)[C@H](C(C)C)C[C@H]1CC(=O)NC1CCCCC1` gave KDM5B inh inactive.
For COc1cccc(Nc2nc(-c3ccccc3)no2)c1 the results were KDM5B inh inactive.
CSCc1noc(CNC(=O)CC(c2ccccc2)c2ccccc2Cl)n1 (centres undefined) was read as KDM5B inh inactive.
`COc1ccccc1OCC(=O)Nc1cccc2cccnc12` gave KDM5B inh inactive.
`Cc1ccc(N2CC(c3noc(-c4ccccc4C)n3)CC2=O)cc1` (centres undefined) gave KDM5B inh inactive.
`O[C@@H]1[C@@H](Cn2cc(-c3cccnc3)nn2)C[C@@H](NCc2ccc(F)cc2)[C@@H]1O` gave KDM5B inh inactive.
`Cc1nc(CCNC(=O)C2CCC2)no1` gave KDM5B inh inactive.
CC(C)C[C@H](NC(=O)c1ccc2nc(-n3cccc3)sc2c1)C(=O)NCc1cccnc1 was read as KDM5B inh inactive.
O=C(CSc1ncc(-c2ccccc2)o1)NCC1CC1 was read as KDM5B inh inactive.
For CN(C)[C@@H]1CN(Cc2ccc(C#N)cc2)CC[C@@H]1CNC(=O)C1CC1 the results were KDM5B inh inactive.
Screening Cc1cccc(NC(=O)COc2ncnc3ccccc23)c1 returned KDM5B inh inactive.
Screening O=c1c2ccc(Cl)cc2ncn1Cc1coc(-c2cccs2)n1 returned KDM5B inh inactive.
CN(C)C[C@@H]1CN(c2ccccn2)C[C@H]1NC(=O)c1ccc2c(c1)OCO2 was read as KDM5B inh 28µM*.
`O=C1CSc2ccc(C(=O)NNC(=O)c3ccc(COc4ccccc4)o3)cc2N1` gave KDM5B inh inactive.
`COc1ccc(S(=O)(=O)Nc2ccc(CCc3nc4ccccc4n3C)cc2)cc1` gave KDM5B inh inactive.
`COc1ccc(Cn2c(=O)c3ccnn3c3ccc(C(=O)O)cc32)cc1` gave KDM5B inh inactive.
For CC(=O)NC1=NN(C(C)=O)C2(S1)C(=O)N(CCc1ccccc1)c1c(C)cc(C)cc12 (centres undefined) the results were KDM5B inh inactive.
Screening O=C(c1ccccc1F)N1CCC2(CC1)CC(=O)N(c1ccccc1)c1ccccc1O2 returned KDM5B inh inactive.
CCn1c(C)c(C(C)=O)c2cc(OCC(O)CN3CCCCCC3)ccc21 (centres undefined) was read as KDM5B inh inactive.
Screening N#CCSc1nnc(-c2nn(Cc3ccccc3)c(=O)c3ccccc23)o1 returned KDM5B inh inactive.
Screening COc1ccc(-n2nc(C(=O)NCc3ccc(F)cc3)c3c4ccccc4n(C)c3c2=O)cc1 returned KDM5B inh inactive.
Screening O=C(COc1coc(CN2CCN(c3ccccc3)CC2)cc1=O)c1ccccc1 returned KDM5B inh inactive.
For O=C(/C=C/c1cccc([N+](=O)[O-])c1)N1CCN(c2ccccn2)CC1 the results were KDM5B inh inactive.
CN(CCc1ccccn1)C(=O)CC1CCCN(c2cnn(CC3CC3)c(=O)c2)C1 (centres undefined) was read as KDM5B inh inactive.
Screening CCCC(=O)N1CCC(O)(c2ccccc2)[C@H](N2CCCC2)C1 (some centres undefined) returned KDM5B inh 10µM*.
Screening O=C(NCc1ccccn1)C1(c2ccccc2)CCC1 returned KDM5B inh inactive.
`O=C(NCC(=O)N1CCCC1c1ccccc1)c1ccc(Cl)cc1` (centres undefined) gave KDM5B inh inactive.
For O=S(=O)(N1CC=C(c2c[nH]c3ccccc23)CC1)N1CCCCC1 the results were KDM5B inh inactive.
NCc1cc(Cl)c2c(c1)OCCCO2 was read as KDM5B inh inactive.
Screening CCc1ccc(N2CC(c3noc(-c4ccc(OC)nc4OC)n3)CC2=O)cc1 (centres undefined) returned KDM5B inh 35µM*.
Screening O=C(NCc1cccc(F)c1)c1ccc(-n2cnc3cccnc32)cc1 returned KDM5B inh inactive.
For COCCN1C(=O)c2ccccc2C(C(=O)Nc2nnc(C3CC3)s2)C12CCCCC2 (centres undefined) the results were KDM5B inh inactive.
Screening O=C(CCc1ncc(-c2ccccc2Cl)o1)N1CCOCC1 returned KDM5B inh inactive.
Screening COc1ccc(C(=O)Sc2ccc(Cl)cc2)cc1 returned KDM5B inh inactive.
`CCCc1cc(C(=O)N2CCC3(CC2)CN(C(C)CCC)C(=O)O3)n[nH]1` (centres undefined) gave KDM5B inh 28µM*.
`COc1ccc(CCNC(=O)c2cnc3ccc(C)cn3c2=O)cc1` gave KDM5B inh inactive.
CC(C)CNC(=O)c1ccc2c(c1)C1(CCCN(CC3CC3)C1)CN2C (centres undefined) was read as KDM5B inh 35µM*.
CNC(=O)NC(NC(=O)c1ccccc1)(C(F)(F)F)C(F)(F)F was read as KDM5B inh inactive.
`COc1cccc(CCC(=O)N2CCC(c3noc(-c4cnccn4)n3)C2)c1` (centres undefined) gave KDM5B inh inactive.
`CN(C)C[C@@H]1CN(c2ccccn2)C[C@H]1NC(=O)c1ccsc1` gave KDM5B inh 22µM*.
For CCn1c(/C=C/c2cn(CC)c3ccccc23)nc2ccccc2c1=O the results were KDM5B inh inactive.
For COCCn1cnc2c1c(=O)n(CC(=O)Nc1c(C)cc(C)cc1C)c(=O)n2CC(C)C the results were KDM5B inh inactive.
CCOc1ccccc1C(=O)NCc1nnc2cc(-c3nc(CC)no3)ccn12 was read as KDM5B inh 28µM*.
For CCCn1c(=O)[nH]c(=O)c2c1nc(-c1ccc(CC)cc1)n2CCOC the results were KDM5B inh inactive.
For CC1CCN(C(=O)c2ccc(CN(c3ccccc3)S(C)(=O)=O)cc2)CC1 the results were KDM5B inh inactive.
Screening CSC1=N/C(=C\c2ccc(I)o2)C(=O)S1 returned KDM5B inh inactive.
For CCCN1CCC(N(C)C(=O)c2cc3ccccc3c(OC)n2)CC1 the results were KDM5B inh inactive.
For COc1ccc(-n2cc(CN3CCCC(CO)C3)c(-c3cccc(F)c3)n2)cc1 (centres undefined) the results were KDM5B inh 35µM*.
For Cc1noc(C)c1-c1cnc(Nc2ccc(CN3CCN(C)CC3)cc2)c2c1CCO2 the results were KDM5B inh 25µM*.
CCCn1cc(-c2ccnc(NCc3cccc(C)c3)n2)c(C)n1 was read as KDM5B inh 28µM*.
`COC1CCCN(Cc2cn(-c3ccc(F)cc3)nc2-c2ccccc2Cl)C1` (centres undefined) gave KDM5B inh inactive.
Cc1cc2oc(=O)cc(COC(=O)c3n[nH]c4ccccc34)c2cc1Cl was read as KDM5B inh inactive.
COc1ccc(C)cc1N(C)C(=O)Cn1nc(Cc2ccncc2)c2ccccc2c1=O was read as KDM5B inh inactive.
COc1ccc(C2(C(=O)N[C@H]3COC[C@H]3Cc3cc(C)no3)CCCC2)cc1 was read as KDM5B inh inactive.
`Cc1cc(C)c(CNC(=O)c2cc(-c3ccc(CO)cc3)cc3c2OCCN3C)c(=O)[nH]1` gave KDM5B inh 32µM*.
